Experimental data published in the supplement of paper PMC10849652.
Targets with a hit are over-represented here; the source holds about 8,800 in all. About 0.5% of all pairs of compound and target were hits.

How the values were obtained:
Assay in all cases: log2 fold change, soluble protein after heating vs DMSO (PISA); higher = thermal stabilisation; K562 lysate, 10 uM; active = over 0.2 and 3.5 SD of the protein, either way, in both replicates (recomputed)
[1] = compound: C1=CC=C(C=C1)[C@H](COC2=CC3=C(C=C2)NC(=O)N3)NC(=O)C4=CC=CN(C4=O)CC5=CC(=C(C=C5)F)F
How it was run: (§1)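 Thermal stability, expressed as log-two fold change relative to solvent controls, is given from duplicates. Crude K562 extract in PBS pH 7.4 with 1 mM MgCl2, at 1 mg/mL protein, was treated with 10 μM compound for 30 min and heated in aliquots for 3 min across 48°C-58°C. After pooling, adjustment to 0.5% NP-40 at 4°C and centrifugation at 21,000xg for 90 min, supernatant protein was measured by TMTpro 16plex LC-MS/MS with channel sums equalised.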

[2] = compound: CC1=C(SC2=C1C(=N[C@H](C3=NN=C(N32)C)CC(=O)N)C4=CC=C(C=C4)Cl)C
How it was run: as §1

[3] = compound: CC1=C2C(=CC=C1)N=C(N(C2=O)C3=CC=CC=C3C)CN4C=NC5=C(N=CN=C54)N
How it was run: as §1

[4] = compound: Cc1sc2c(c1C)C(c1ccc(Cl)cc1)=N[C@@H](CC(=O)OC(C)(C)C)c1nnc(C)n1-2
How it was run: as §1

[5] = compound: c1ccc([C@@H]2C[C@H]2NC2CCNCC2)cc1
How it was run: as §1

Measured: log2 fold change

PLEKHA5 isoform 6 (UniProt Q9HAU0)
Chain of UniProt Q9HAU0 (Q9HAU0 whole entry, looked up): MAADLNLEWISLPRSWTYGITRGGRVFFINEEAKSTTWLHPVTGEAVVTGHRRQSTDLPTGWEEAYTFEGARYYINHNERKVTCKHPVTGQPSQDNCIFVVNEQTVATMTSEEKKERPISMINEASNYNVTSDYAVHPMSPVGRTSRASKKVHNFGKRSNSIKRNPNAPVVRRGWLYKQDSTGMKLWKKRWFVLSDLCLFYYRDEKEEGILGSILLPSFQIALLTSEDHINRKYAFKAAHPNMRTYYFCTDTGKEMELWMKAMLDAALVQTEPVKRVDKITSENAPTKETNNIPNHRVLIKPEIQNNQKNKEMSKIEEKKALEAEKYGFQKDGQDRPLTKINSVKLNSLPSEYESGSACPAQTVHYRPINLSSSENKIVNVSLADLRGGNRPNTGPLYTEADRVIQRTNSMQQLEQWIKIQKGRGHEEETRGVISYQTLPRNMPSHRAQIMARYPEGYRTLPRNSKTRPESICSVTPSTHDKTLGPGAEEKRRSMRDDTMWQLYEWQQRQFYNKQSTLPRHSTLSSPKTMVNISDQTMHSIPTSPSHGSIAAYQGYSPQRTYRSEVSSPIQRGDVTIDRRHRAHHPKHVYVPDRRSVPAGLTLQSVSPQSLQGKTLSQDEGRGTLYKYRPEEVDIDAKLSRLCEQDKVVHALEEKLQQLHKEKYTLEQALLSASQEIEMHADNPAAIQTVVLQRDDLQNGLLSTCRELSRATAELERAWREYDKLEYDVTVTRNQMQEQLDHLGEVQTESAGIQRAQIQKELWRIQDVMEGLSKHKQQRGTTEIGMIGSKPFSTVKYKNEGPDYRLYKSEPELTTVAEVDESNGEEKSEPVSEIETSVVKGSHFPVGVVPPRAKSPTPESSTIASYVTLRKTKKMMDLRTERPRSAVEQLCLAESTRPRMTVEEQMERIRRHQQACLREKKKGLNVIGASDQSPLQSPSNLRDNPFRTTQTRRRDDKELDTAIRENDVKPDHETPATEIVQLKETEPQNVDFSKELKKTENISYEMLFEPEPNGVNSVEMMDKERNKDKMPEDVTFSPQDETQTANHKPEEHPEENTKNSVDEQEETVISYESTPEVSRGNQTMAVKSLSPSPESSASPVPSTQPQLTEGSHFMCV
inactive: [1] 0 | [2] -0.112 | [3] -0.06 | [4] -0.013 | [5] 0.045

PPM1H (UniProt Q9ULR3)
inactive: [1] 0.011 | [2] -0.023 | [3] -0.008 | [4] 0.062 | [5] 0.05

PTPN2 (UniProt P17706)
Chain of UniProt P17706 (P17706 whole entry, looked up): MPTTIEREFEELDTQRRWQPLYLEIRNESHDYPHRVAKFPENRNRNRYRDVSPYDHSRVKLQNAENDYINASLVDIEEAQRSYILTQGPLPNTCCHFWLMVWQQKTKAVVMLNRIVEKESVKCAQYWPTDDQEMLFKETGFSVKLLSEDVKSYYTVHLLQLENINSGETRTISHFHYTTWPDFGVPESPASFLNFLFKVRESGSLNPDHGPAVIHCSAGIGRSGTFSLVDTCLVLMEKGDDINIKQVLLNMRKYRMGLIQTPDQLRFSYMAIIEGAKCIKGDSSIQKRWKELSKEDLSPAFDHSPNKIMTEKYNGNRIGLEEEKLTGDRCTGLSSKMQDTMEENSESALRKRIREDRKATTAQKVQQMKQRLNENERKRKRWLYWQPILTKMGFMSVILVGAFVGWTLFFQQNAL
inactive: [1] -0.031 | [2] 0.017 | [3] 0.023 | [4] 0.007 | [5] 0.012

PI4KA (UniProt P42356)
inactive: [1] -0.08 | [2] -0.012 | [3] 0.057 | [4] -0.019 | [5] -0.018

PI4K2A (UniProt Q9BTU6)
Chain of UniProt Q9BTU6 (Q9BTU6 whole entry, looked up): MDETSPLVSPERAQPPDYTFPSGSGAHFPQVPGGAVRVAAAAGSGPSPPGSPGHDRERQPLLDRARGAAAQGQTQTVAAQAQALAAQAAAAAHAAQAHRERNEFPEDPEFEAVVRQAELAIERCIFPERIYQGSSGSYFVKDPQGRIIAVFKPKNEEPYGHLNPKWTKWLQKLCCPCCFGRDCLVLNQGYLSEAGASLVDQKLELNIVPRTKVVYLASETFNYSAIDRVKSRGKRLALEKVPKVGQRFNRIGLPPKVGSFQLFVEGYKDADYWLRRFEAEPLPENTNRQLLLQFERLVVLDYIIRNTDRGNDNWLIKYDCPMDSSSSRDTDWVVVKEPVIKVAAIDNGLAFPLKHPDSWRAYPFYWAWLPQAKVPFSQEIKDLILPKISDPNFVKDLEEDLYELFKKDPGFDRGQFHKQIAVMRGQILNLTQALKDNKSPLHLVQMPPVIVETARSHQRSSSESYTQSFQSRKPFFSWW
inactive: [1] 0.028 | [2] 0.056 | [3] -0.007 | [4] -0.002 | [5] 0.001

PHKA1 (UniProt P46020)
Chain of UniProt P46020 (P46020 whole entry, looked up): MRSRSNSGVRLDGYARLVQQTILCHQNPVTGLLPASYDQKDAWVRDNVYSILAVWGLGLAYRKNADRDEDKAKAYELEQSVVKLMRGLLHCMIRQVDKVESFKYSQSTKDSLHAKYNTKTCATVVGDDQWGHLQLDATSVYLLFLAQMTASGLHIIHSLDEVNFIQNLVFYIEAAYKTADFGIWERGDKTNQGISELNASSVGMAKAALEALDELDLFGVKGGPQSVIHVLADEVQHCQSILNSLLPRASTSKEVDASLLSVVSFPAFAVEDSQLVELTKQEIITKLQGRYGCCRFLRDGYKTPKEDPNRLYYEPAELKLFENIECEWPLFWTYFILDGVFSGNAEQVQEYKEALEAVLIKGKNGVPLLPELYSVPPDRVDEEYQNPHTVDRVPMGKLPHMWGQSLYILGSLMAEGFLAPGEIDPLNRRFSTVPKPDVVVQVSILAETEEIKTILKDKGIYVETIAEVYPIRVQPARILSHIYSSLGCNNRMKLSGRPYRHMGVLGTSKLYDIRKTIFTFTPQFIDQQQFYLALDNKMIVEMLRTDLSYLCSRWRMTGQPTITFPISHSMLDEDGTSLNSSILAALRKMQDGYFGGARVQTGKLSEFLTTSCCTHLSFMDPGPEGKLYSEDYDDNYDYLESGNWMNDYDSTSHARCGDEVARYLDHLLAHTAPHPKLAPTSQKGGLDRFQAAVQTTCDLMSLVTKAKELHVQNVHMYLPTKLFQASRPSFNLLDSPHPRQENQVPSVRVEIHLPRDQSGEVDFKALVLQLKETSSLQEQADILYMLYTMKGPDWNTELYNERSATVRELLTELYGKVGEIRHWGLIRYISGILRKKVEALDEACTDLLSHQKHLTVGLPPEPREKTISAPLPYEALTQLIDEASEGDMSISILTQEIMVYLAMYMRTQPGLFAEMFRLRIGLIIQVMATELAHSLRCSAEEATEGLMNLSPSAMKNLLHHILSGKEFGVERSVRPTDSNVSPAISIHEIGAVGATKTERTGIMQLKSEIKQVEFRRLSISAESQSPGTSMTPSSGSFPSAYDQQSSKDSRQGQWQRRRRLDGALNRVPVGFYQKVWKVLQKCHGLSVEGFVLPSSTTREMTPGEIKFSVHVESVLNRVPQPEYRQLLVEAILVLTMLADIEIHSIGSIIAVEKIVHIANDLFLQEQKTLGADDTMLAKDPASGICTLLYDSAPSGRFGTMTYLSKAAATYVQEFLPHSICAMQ
inactive: [1] 0.033 | [2] 0.02 | [3] 0 | [4] -0.008 | [5] 0.001

PLEKHO2 (UniProt Q8TD55)
inactive: [1] -0.158 | [2] 0.077 | [3] -0.076 | [4] -0.107 | [5] 0.043

PRKCA (UniProt P17252)
inactive: [1] 0.01 | [2] -0.012 | [3] -0.061 | [4] 0.021 | [5] 0.089

PWP2 (UniProt Q15269)
Chain of UniProt Q15269 (Q15269 whole entry, looked up): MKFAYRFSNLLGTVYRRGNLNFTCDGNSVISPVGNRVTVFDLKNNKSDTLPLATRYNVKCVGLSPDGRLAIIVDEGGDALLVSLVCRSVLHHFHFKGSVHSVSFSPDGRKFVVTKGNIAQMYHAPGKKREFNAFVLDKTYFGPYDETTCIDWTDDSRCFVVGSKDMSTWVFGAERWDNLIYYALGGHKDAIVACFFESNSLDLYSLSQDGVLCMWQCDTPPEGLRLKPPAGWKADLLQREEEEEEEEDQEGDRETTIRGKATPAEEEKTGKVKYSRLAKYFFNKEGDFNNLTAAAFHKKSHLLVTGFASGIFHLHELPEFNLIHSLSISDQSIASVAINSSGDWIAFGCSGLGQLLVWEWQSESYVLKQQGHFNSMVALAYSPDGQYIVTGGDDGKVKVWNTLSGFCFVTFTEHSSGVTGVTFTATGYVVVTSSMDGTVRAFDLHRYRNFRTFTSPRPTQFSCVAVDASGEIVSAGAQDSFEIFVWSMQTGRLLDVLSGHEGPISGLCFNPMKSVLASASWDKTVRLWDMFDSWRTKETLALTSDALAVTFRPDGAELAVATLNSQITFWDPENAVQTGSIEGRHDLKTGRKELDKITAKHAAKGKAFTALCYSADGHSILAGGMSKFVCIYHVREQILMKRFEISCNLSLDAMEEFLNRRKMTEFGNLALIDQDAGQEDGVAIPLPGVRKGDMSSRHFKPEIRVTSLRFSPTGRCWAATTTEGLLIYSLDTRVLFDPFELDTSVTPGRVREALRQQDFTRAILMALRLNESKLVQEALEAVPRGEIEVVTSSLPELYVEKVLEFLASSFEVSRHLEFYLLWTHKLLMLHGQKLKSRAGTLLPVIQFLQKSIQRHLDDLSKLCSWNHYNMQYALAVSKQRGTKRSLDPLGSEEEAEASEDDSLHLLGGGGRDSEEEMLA
inactive: [1] -0.004 | [2] -0.042 | [3] -0.013 | [4] -0.048 | [5] 0.061
